Test results: PubChem BioAssay (NCATS)
Several values for one entry are separate records, joined by “and”; a condition that tells them apart may be missing. Equal entries are not always repeated. Inconclusive results are not listed. Activity calls are given as the source filed them. Unless noted, calls follow the shape of the dose curve; as a rule, active = well fitted curve in the direction sought with a large enough effect; inconclusive = small, poorly fitted or top-dose-only effect, or another doubt; inactive = no such curve, though single readings can be large; an effect the other way counts as inactive or inconclusive.

Legend:
[1] = qHTS profiling for inhibitors of Plasmodium falciparum (3D7) proliferation (AID 743322);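 also: infected erythrocytes exposed to compound for 72 h before lysis; 100% = DMSO vehicle wells and 0% = 0.29 µM artemisinin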; settings: P. falciparum 3D7 proliferation; at 28.7 µM (top of the series)
In short: (§1)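 Erythrocytes infected with P. falciparum (0.3% parasitemia, 2.5% hematocrit) incubated with compounds 72 h at 37 C, 5% CO2. Lysis with saponin/Triton buffer containing SYBR Green I, overnight at room temperature in the dark; DNA fluorescence (485/535 nm) normalised to 0.29 uM artemisinin and DMSO.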

[2] = qHTS profiling for inhibitors of Plasmodium falciparum (DD2) proliferation (AID 743323; call rule not given here); settings: lower = more inhibition; at 28.7 µM (top of the series)
In short: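 Parasite proliferation measured via DNA-dye fluorescence, as uninfected erythrocytes lack DNA. Cultures at 0.3% parasitemia and 2.5% hematocrit incubated 72 h with compound; signal scaled between vehicle and 0.29 uM artemisinin wells.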

[3] = qHTS profiling for inhibitors of Plasmodium falciparum (HB3) proliferation (AID 743324); settings: Plasmodium falciparum HB3 blood-stage proliferation; at 28.7 µM (top of the series);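 also: 100% = DMSO vehicle wells and 0% = artemisinin-treated control wells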
In short: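 P. falciparum HB3 grown in erythrocytes (0.3% parasitemia, 2.5% hematocrit final) with compound for 72 h at 37 C, 5% CO2. Parasite DNA detected by SYBR Green after saponin/triton lysis overnight; normalized to 0.29 uM artemisinin and DMSO.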

[4] = qHTS profiling of the MIPE4 collection as inhibitors of Plasmodium falciparum (3D7) proliferation (AID 743344; call rule not given here;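 also: scaled between DMSO vehicle wells and 0.29 µM artemisinin as full inhibition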); settings: P. falciparum 3D7 in erythrocytes, SYBR Green DNA fluorescence, 72 h; at 28.5 µM (top of the series) unless noted
In short: as §1

[5] = qHTS profiling of the MIPE4 collection as inhibitors of Plasmodium falciparum (DD2) proliferation (AID 743345; call rule not given here); settings: P. falciparum Dd2 in erythrocytes, SYBR Green DNA, 72 h; at 28.5 µM (top of the series) unless noted
In short: as §1

[6] = qHTS profiling of the MIPE4 collection as inhibitors of Plasmodium falciparum (DD2) proliferation (Rep 2) (AID 743346; call rule not given here); settings: P. falciparum Dd2 in erythrocytes, SYBR Green DNA, 72 h; at 28.5 µM (top of the series) unless noted
In short: as §1

[7] = qHTS profiling of the MIPE4 collection as inhibitors of Plasmodium falciparum (HB3) proliferation (AID 743347; call rule not given here;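 also: plate controls were DMSO vehicle wells for no effect and artemisinin wells for full effect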); settings: P. falciparum HB3 in erythrocytes, SYBR Green DNA, 72 h; at 28.5 µM (top of the series) unless noted
In short: as §1

[8] = High-throughput drug toxicity screening in the BPDCN cell line Gen2.2 (AID 1224824; call rule not given here); settings: Gen2.2 BPDCN cells; at 45.8 µM (top of the series) unless noted
In short: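 Gen2.2 cells (500/well) in phenol red-free RPMI with 10% FBS were exposed to compounds for 48 h at 37 °C, 5% CO2. Viability was read by CellTiter-Glo luminescence and normalized to DMSO (100%) and 9.2 uM bortezomib (0%).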

[9] = High-throughput drug toxicity screening in the BPDCN cell line Cal-1 (AID 1224825; call rule not given here); settings: Cal-1 BPDCN cell viability, qHTS; at 45.8 µM (top of the series) unless noted
In short: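 Exponentially growing Cal-1 cells, 500 per well in phenol red-free RPMI with 10% FBS, were exposed to compounds for 48 h at 37 °C, 5% CO2. Viability was read by CellTiter-Glo luminescence and normalised to DMSO (100%) and 9.2 uM bortezomib (0%).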

[10] = qHTS assay for measurement of the activity of small molecule inhibitors on Zika virus induced Caspase-3 activity in human iPSC derived neural progenitor cells (hNPCs) (AID 1224857); also: % of control where 0% means no effect; nearly all actives have a fitted effect of over 65% in size
In short: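 After overnight (16–20 h) culture at 350 cells/well, hNPCs get compound, then ZIKV 2 FFU/cell one hour later. Six hours on, Caspase-Glo 3/7 is added and luminescence measured.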

[11] = qHTS assay for measurement of the activity of small molecule inhibitors on Zika virus induced Caspase-3 activity in human astrocytoma cells (AID 1224859);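 also: plate controls were ZIKV-infected untreated cells for no effect and uninfected cells for full effect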
In short: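 Inhibition of Zika-induced caspase-3/7 activity: SNB-19 cells, 1 h compound pretreatment, ZIKV 2 FFU/cell for 6 h at 37 C, Caspase-Glo luminescence read-out.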

[12] = qHTS Screen of the MIPE 4.0 Collection Against Ewings Sarcoma (RDES) (AID 1259252); also: nearly all actives have a fitted effect of over 35% in size; also: potency is read from the fitted curve at half-maximal effect
In short: (§2)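 Measured: ATP luminescence (CellTiter-Glo) 10 min after reagent addition, following 48 h drug treatment. Relative luciferase units converted to percent activity, with no-cell wells as full and DMSO wells as zero inhibition.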

[13] = qHTS Screen of the MIPE 4.0 Collection Against Ewings Sarcoma (TC71) (AID 1259253); also: nearly all actives have a fitted effect of over 40% in size; also: potency is read from the fitted curve at half-maximal effect
In short: as §2

[14] = qHTS Screen of the MIPE 4.0 Collection Against Ewings Sarcoma (EW8) (AID 1259255); also: nearly all actives have a fitted effect of over 35% in size; also: potency is read from the fitted curve at half-maximal effect;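 as to viability: 100% = DMSO-treated cells and 0% = medium-only wells without cells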
In short: as §2

[15] = qHTS Screen of the MIPE 4.0 Collection Against Ewings Sarcoma (TC32) (AID 1259256); also: nearly all actives have a fitted effect of over 45% in size; also: potency is read from the fitted curve at half-maximal effect
In short: as §2

[16] = Identifying Small Molecule Inhibitors of Pancreatic Cancer Stem Cells (SN12C, Adherent) (AID 1259358);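 also: cell survival measured after 48 h of compound exposure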; also: potency is read from the fitted curve at half-maximal effect
In short: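 After a 4 h attachment period, compounds were pinned into wells and cultures held 48 h under standard incubator conditions. Viability was then measured as CellTiter-Glo luminescence following 10 min at room temperature.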

[17] = qHTS assay to identify small molecule inhibitors of chordoma cells - UCH-2 (AID 1259356); also: % is scaled to controls: 0 for no effect and ±100 for the full control effect
[18] = qHTS assay to identify small molecule inhibitors of chordoma cells - UCH-1 (AID 1259355); also: % is scaled to controls: 0 for no effect and ±100 for the full control effect; nearly all actives have a fitted effect of over 55% in size
In short: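 Luminescent ATP read-out (CellTiter-Glo, 30min at room temperature) measured viability of UCH-1 cells exposed for 48hr to test drugs at 15 concentrations, co-dosed with a five-agent combination of auranofin, camptothecin, doxorubicin, rubitecan and topotecan.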

[19] = Identifying Small Molecule Inhibitors of Pancreatic Cancer Stem Cells (A2780, Spheroid) (AID 1259357); settings: Potency: A2780 spheroid viability;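 also: potency is read from the fitted curve at half-maximal effect; compound exposure lasted 48 h before the ATP luminescence read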
In short: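 Monolayer and spheroid cultures are compared. Spheroids form over 14 days in stem cell medium on hydrogel-coated low-attachment plates, then are exposed to compound for 48 h before CellTiter-Glo luminescence.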

[20] = Identifying Small Molecule Inhibitors of Pancreatic Cancer Stem Cells (Panc1, Spheroid) (AID 1259359);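 also: potency is read from the fitted curve at half-maximal effect; compound exposure lasted 48 h before reading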
In short: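 Adherent (2D) versus sphere (3D) formats; spheres generated 14 d in SCM beforehand. Compound transferred by pin tool after 4 h, 48 h incubation, CellTiter-Glo endpoint.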

Row | SMILES | remaining parasite growth % (stronger effect = lower value) [1] | activity, percent of control [2] | remaining proliferation (% of control), lower = more inhibition [3] | parasite growth, % of DMSO control [4] | parasite growth remaining, % of DMSO control (lower = more inhibition) [5] | parasite growth, % of control (lower = inhibition) [6] | growth, % of control [7] | cell viability, % of control (lower = more cytotoxic) [8] | viability (% of control) [9] | Potency [10] | Potency [11] | Potency [12] | Potency [13] | Potency [14] | Potency [15] | Potency [16] | outcome [17] | Potency [18] | Potency [19] | Potency [20]
1 | CC(C)(C)c1cc(NC(=O)Nc2ccc(-c3cn4c(n3)sc3cc(OCCN5CCOCC5)ccc34)cc2)no1 | -1.57% | 0.456% | -0.226% | 4.46% | 7.47% | 15.2% | 2.53% | 252% | 75.9% | inactive | inactive | inactive | inactive | inactive | inactive | inactive | – | – | – | –
2 | Nc1ccn([C@@H]2O[C@H](CO)[C@H](O)C2(F)F)c(=O)n1 | – | – | – | 19.5% | 10.3% | 8.03% | 42.2% | 144% | 11.1% | inactive | inactive | 52.6 nM (active) | 41.8 nM (active) | 16.6 nM (active) | 18.7 nM (active) | – | inactive | – | – | –
3 | CS(=O)(=O)N1CCN(Cc2cc3nc(-c4cccc5[nH]ncc45)nc(N4CCOCC4)c3s2)CC1 | – | – | – | – | – | – | – | 27.2% | 27.7% | inactive | inactive | 1180 nM (active) | 5900 nM (active) | 1660 nM (active) | 418 nM (active) | 296 nM (active) | – | – | – | –
4 | CC=CC1=C(C(=O)O)N2C(=O)[C@H](NC(=O)[C@H](N)c3ccc(O)cc3)[C@@H]2SC1 | – | – | – | 99.8% | – | – | 88% | 52.6% | 89.2% | inactive | inactive | inactive | inactive | inactive | inactive | – | inactive | inactive | – | –
5 | COc1c(N2C[C@@H]3CCCN[C@H]3C2)c(F)cc2c(=O)c(C(=O)O)cn(C3CC3)c12 | – | – | – | 53.9% and 70.8% | 76.4% | 31.4% and 104% | – | 73.3% | 71.9% | inactive | inactive | inactive | inactive | inactive | inactive | – | inactive | inactive | – | –
6 | C#Cc1cccc(Nc2ncnc3cc(OC)c(OCCCCCCC(=O)NO)cc23)c1 | -1.67% | 0.0372% | -0.395% | 5.53% | 6.37% | 11.2% | 3.1% | 44.2% | 3.6% | inactive | inactive | 20.9 nM (active) | 74.3 nM (active) | 59 nM (active) | 37.2 nM (active) | 14800 nM (active) | – | – | – | –
7 | Cc1ccc(-c2ncn(-c3ccc(Nc4nccc(-c5cccc(N6CCOCC6)c5)n4)cc3)n2)cn1 | 3.9% | 4.15% | 5.18% | 5.55% | 6.69% | 11.5% | 8.45% | 5.12% | 3.62% | inactive | inactive | 74.3 nM (active) | 118 nM (active) | 93.5 nM (active) | 52.6 nM (active) | 59 nM (active) | – | – | – | –
8 | CN[C@H]1CCc2cc(OC)c(OC)c(OC)c2-c2ccc(OC)c(=O)cc21 | – | – | – | 67.4% | 90.5% | 47.1% | 90.6% | 24.2% | 11.6% | inactive | inactive | 2.1 nM (active) | 3.3 nM (active) | 1.9 nM (active) | inactive | – | inactive | – | – | –
9 | CN1CC[C@@H](c2c(O)cc(O)c3c(=O)cc(-c4ccccc4Cl)oc23)[C@@H](O)C1 | 3.4% | 4.17% | 4.58% | 8.91% | 13.5% | 9.93% | 11.3% | 7.16% | 5.59% | inactive | inactive | 148 nM (active) | 74.3 nM (active) | 118 nM (active) | 148 nM (active) | 187 nM (active) | – | – | 74.3 nM (active) | 132 nM (active)
10 | Nc1ccn([C@@H]2CS[C@H](CO)O2)c(=O)n1 | – | – | – | 404% [at 57.5 µM] | 100% [at 57.5 µM] | 146% [at 57.5 µM] | 263% [at 57.5 µM] | 218% [at 92.2 µM] | 11% [at 92.2 µM] | inactive | inactive | inactive | inactive | inactive | inactive | – | inactive | inactive | – | –
11 | CC(C)(C)c1cc(C(C)(C)C)c(NC(=O)c2c[nH]c3ccccc3c2=O)cc1O | 33.5% | 28.9% | 18.9% | 106% | 95.2% | 88.9% | 57.9% | 105% | 102% | inactive | inactive | inactive | inactive | inactive | inactive | – | – | – | – | –
12 | CNC(=O)c1cc(Oc2ccc(NC(=O)Nc3cc(C(C)(C)C)nn3-c3ccc4ncccc4c3)c(F)c2)ccn1 | 26.7% | 73.3% | 24.1% | 5.7% | 15.5% | 10.2% | 9.48% | 5.59% | 7% | inactive | inactive | 20900 nM (active) | 16600 nM (active) | 18700 nM (active) | 20900 nM (active) | – | – | – | – | 13200 nM (active)
13 | CNc1nccc(-c2cccnc2Oc2cc(C(=O)Nc3cccc(C(F)(F)F)c3)ccc2C)n1 | 5.98% | 13.8% | 3.23% | 6.2% | 31.1% | 19.8% | 7.15% | 13% | 15.7% | inactive | inactive | 4180 nM (active) | 16600 nM (active) | 18700 nM (active) | 16600 nM (active) | – | – | – | – | –
